According to PubChem BioAssay AID1159580 (chemical genetic matrix, 2015):
About 2,000 (36%) of roughly 5,500 compounds were called active. Inconclusive results (about 18%) are left out. Cut-off read from the data, not from the text of the source: active = normalized growth mostly below about 0.91 (no sharp cut-off); inconclusive = no clear call, values can overlap the other calls; inactive = mostly above about 0.92. The list shows a part of the results. Where a SMILES comes first, the peptide text is derived from it. Bridges are numbered along the chain shown (N, C = ends). [ ]: non-standard residue; d: D form. The star is where a group is joined. Heptanoyl(6-Me) = CC(C)CCCCC(=O)*; Dab = NCC[CH](N)C(=O)O

Assay: chemical genetic growth profiling, strain panel (AID 1159580);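 note: tested at 20 µM; growth read once vehicle control cultures reached saturation at 30 °C; 1 = growth at the plate median or of vehicle wells; lower values mean less growth of the strain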
Conditions: S. cerevisiae deletion strains, growth OD

Measured: normalized growth

CCC(C)C1NC(=O)C(CCN)NC(=O)C(NC(=O)C(CCN)NC(=O)C(NC(=O)C(CCN)NC(=O)CCCCC(C)C)C(C)O)CCNC(=O)C(C(C)O)NC(=O)C(CCN)NC(=O)C(CCN)NC(=O)C(C(C)CC)NC1=O (configuration not stated) ({Heptanoyl(6-Me)}-[Dab]T[Dab][Dab][Dab]II[Dab][Dab]T; lactam 4-C; configuration not given here)
inactive: locus YHR030C, strain SLT2, hits give low values 0.976 | locus YJL095W, strain BCK1, hits give low values 0.985 | locus YJR066W, strain TOR1, hits give low values 0.95 | locus YLR113W, strain HOG1, hits give low values 0.967 | locus YNL183C, strain NPR1, hits give low values 0.944 | locus YOR231W, strain MKK1, hits give low values 0.971 | locus YPL256C, strain CLN2, hits give low values 0.973
